Most compounds without a hit are left out; they make up all but 14% or so of the library.
4MU fluor = 4-MU region autofluorescence. compound autofluorescence, 340/450 nm, 4-MU equivalents; hits give high values. max dye-equivalent concentration, M. hit rate 11% among 59,000. AID 589; in the data active = max dye-equivalent concentration above about 10 nM; inconclusive = mostly about 1.1 nM to 9.6 nM
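Intrinsic fluorescence at 340/450 nm (ex/em) was read after 15 min at room temperature in pH 8.0, 100 mM Tris. Each compound concentration expressed as 4-MU-equivalent concentration from a six-point 4-MU standard series on each plate.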
HADH2 inh = HADH2 (human) dehydrogenase inhibition; Q99714; recombinant HADH2, NADH fluorescence, beta-hydroxybutyryl-CoA; Potency, µM (top dose mostly 57.1 µM), inactives show at the highest dose activity change, negative = inhibition, usual class: inhibitors; hit rate 3.4% among 73,000; AID 886; note: potency is the fitted concentration of half-maximal effect; % is set by controls: 0 for no effect and ±100 for the full control effect; nearly all actives have a fitted effect of over 60% in size
Target sequence (Q99714 whole entry, looked up, one chain of several): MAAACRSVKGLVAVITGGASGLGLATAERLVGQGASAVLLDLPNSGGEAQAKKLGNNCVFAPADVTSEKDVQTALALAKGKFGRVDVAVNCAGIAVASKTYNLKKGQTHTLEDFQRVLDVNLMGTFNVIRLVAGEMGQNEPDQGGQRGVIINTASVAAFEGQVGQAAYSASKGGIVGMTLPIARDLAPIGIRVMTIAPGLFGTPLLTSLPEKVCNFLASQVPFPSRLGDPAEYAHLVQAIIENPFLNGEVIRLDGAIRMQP
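NADH fluorescence (ex 360/em 450 nm) read every 30 s for 4 min; activity taken as last-minus-first time point difference. Enzyme 20 nM, NAD+ 1 mM, beta-hydroxybutyryl-CoA 90 uM, pH 9.0 Tris buffer.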
CRE Fsk mod = CRE-bla signaling modulation under forskolin stimulation. Potency, µM (doses to about 38.2 µM), inactives show at the top dose activity change, negative = inhibition, actives largely listed as activators. CHO CRE-bla reporter (cAMP response element driving beta-lactamase), forskolin EC10, beta-lactamase ratio. hit rate 2.5% among 71,000; active = well fitted activation curve with a large enough effect in the signal ratio, with a control signal flat, not every such curve was filed as active; inconclusive = small, poorly fitted or top-dose-only effect, or effect the other way, or a change in a side signal; the % refers to the signal ratio; note: potency is the fitted concentration of half-maximal effect; % of control where 0% means no effect
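CRE-bla CHO cells stimulated with EC10 NKH 477 (water-soluble forskolin) and compound titrations, 3 h at 37C; beta-lactamase read with CCF4 after 2 h at room temperature. Activity from 460/530 nm emission ratio, AC50 values for positive or negative modulation.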
AID923 = qHTS Assay for Allosteric/Competitive Inhibitors of Caspase-1: Spectroscopic Profiling in AFC Spectral Region | compound fluorescence, AFC spectral region (405/520 nm) | hit rate 1.1% among 75,000 | Potency, µM (top dose mostly 57.5 µM), for the others: at the top dose fluorescence increase, usual class: activators; note: potency is the fitted concentration of half-maximal effect; 0% is about no effect
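Compound autofluorescence profiled at 405 nm ex/520 nm em during kinetic caspase 1 run (50 nM enzyme, 5 uM Ac-WEHD-AFC, HEPES pH 7.5, 10 mM DTT). Titration up to 57 uM; baseline from regression intercept, normalized to AFC standard curve.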
HSD17B inhib = HSD17B dehydrogenase inhibition; Q99714; recombinant HSD17B10, NADH fluorescence kinetic; Potency, µM (highest dose often 57.1 µM), inactives show top-dose activity change, negative = inhibition, usual class: inhibitors; hit rate 7.6% among 75,000; AID 893;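 note: the protocol describes HADH2 (HSD17B10) and not the HSD17B4 of the title; potency is the fitted concentration of half-maximal effect; % is set by controls: 0 for no effect and ±100 for the full control effect; nearly all actives have a fitted effect of over 70% in size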
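20 nM HADH2, pH 9.0 Tris/Tween; cpd preinc 15 min RT; start w/ 1 mM NAD+ + 90 uM b-hydroxybutyryl-CoA; kinetic fluor ex360/em450 q30s x 4 min; delta last-first.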
A350 fluor = A350 region autofluorescence; Compound autofluorescence, 340/450 nm, Alexa 350 dye-equivalents; hits give high values; max dye-equivalent concentration, M; hit rate 11% among 59,000; in the data active = max dye-equivalent concentration above about 10 nM; inconclusive = mostly about 1.1 nM to 9.6 nM
An asterisk follows results filed as active; i = inactive; ? = inconclusive; . = no result given; [ ] = dose if it differs, or a comment. Unless noted, calls come from the whole dose curve; as a rule, active = well fitted curve in the direction sought with a large enough effect; inconclusive = small, poorly fitted or top-dose-only effect, or another doubt; inactive = no such curve, though single readings can be large; an effect the other way counts as inactive or inconclusive.

SMILES | 4MU fluor | HADH2 inh | CRE Fsk mod | AID923 | HSD17B inhib | A350 fluor
Cc1cccc2cc(COC(=O)C3CCCCC3)c(=O)[nH]c12 | 1.1e-07M* | -5% | 0% | 3% | -22% | 1.4e-07M*
Nn1c(SCC(=O)NC2CCCCC2)nnc1-c1ccccc1 | 1.2e-07M* | -1% | -1% | 1% | 32% | 9.3e-08M*
CCCc1cc(=O)[nH]c(SCC(=O)N(C)C2CCS(=O)(=O)C2)n1 (stereo not drawn) | 5.4e-07M* | 2% | -3% | 10% | -19% | 6.5e-07M*
CCOC(=O)c1cnn(-c2cc(C)c3cc(C)cc(C)c3n2)c1N | i | 11% | 3% | -2% | 7% | ?
COc1ccc(OC)c(-c2cc(C(=O)Nc3cc(C)on3)no2)c1 | 2.9e-07M* | 25µM* | 8% | -1% | 25µM* | 2.5e-07M*
O=C(CCNC(=O)Cn1ccc2ccccc2c1=O)NCCN1CCN(c2ccccc2F)CC1 | i | 5% | 2% | -2% | -6% | i
Cc1cc(N)c2ccccc2[n+]1CCCCCCCCCCCCCC[n+]1c(C)cc(N)c2ccccc21 | ? | ? | 7% | -5% | ? | ?
COc1ccc(CNc2ccnc(-c3ccc(N(C)C)cc3)n2)c(OC)c1 | i | 5% | ? | ? | 20µM* | ?
NC(Cc1ccccc1)(C(=O)O)C(=O)O | i | 6%[11.4 µM] | -29%[7.6 µM] | 2%[11.5 µM] | 0%[11.4 µM] | i
O=C(C1CCN(S(=O)(=O)c2cccc3nsnc23)CC1)N1CCc2ccccc2C1 | 2.6e-08M* | 4% | ? | 0% | -2% | 2.6e-08M*
CC(=O)[C@@H]1[C@H]2[C@@H](C(=O)[C@H]3OC[C@H]2O3)[C@@H]2C=Cc3ccccc3N12 | ? | ? | -9% | . | . | ?
CCCn1c(-c2ccc(F)cc2)nc2c(NCCCN3CCOCC3)nc(C)nc21 | . | ? | 16% | 1% | 20µM* | .
CCOC(=O)c1c(C)[nH]c(C(=O)OC/C(O)=C(\C#N)c2nc3ccccc3[nH]2)c1C | i | -2% | ? | -2% | 32µM* | i
O=C(O)c1cc(Cl)c2ccccc2c1O | 2.9e-07M* | 25µM* | -6% | -2% | 32µM* | 3.4e-07M*
CCC(C)(C)NC(=O)CN(C(=O)c1snc(C(N)=O)c1N)c1ccc2c(c1)OCCO2 | ? | 9% | ? | -2% | -3% | ?
Cc1ccc(-c2n[nH]c(=O)c3ccccc23)cc1N | i | -7% | ? | 0% | -4% | i
COc1ccc2c(=O)ccoc2c1 | . | . | . | 0% | -27% | .
CCc1nc(Nc2ccncc2)c2oc3ccccc3c2n1 | ? | ? | ? | -1% | 25µM* | ?
Cc1nc2cnc(N(C)C)nc2n(C[C@H]2CCCO2)c1=O | 2.1e-08M* | -7% | 10µM* | ? | ? | 2.7e-08M*
C[C@@](N)(/C=C\c1ccccc1)C(=O)O | i | -3%[11.4 µM] | 2%[7.6 µM] | -1%[11.5 µM] | 1%[11.4 µM] | i
COCC(=O)N1CCC2(CC1)CCN(C(c1ccccc1)c1ccccc1)CC2 | i | 4% | -5% | 1% | 8% | i
C[C@H](N=C(NC#N)Nc1ccncc1)C(C)(C)C | i | -7% | ? | -3% | ? | i
COCCn1c(Sc2ccc(C)cc2)nc2c1c(=O)[nH]c(=O)n2C | i | 1% | 5% | 0% | 13% | i
CC(=O)c1c(N2CCN(C(=O)C3CCCO3)CC2)nc(=S)n(-c2ccccc2)c1C (stereo not drawn) | i | 7% | -4% | -2% | -7% | i
O=c1cc(-c2ccccc2)[nH]c2nc3ccccc3n12 | 4.1e-07M* | 129% | 2% | 3% | 25µM* | 3.7e-07M*
CCN(CC)CCn1c(=N)n(CCO)c2ccccc21 | . | -3% | 4% | 0% | 2% | .

Screening results deposited in PubChem BioAssay by National Center for Advancing Translational Sciences (NCATS).
